According to PubChem BioAssay (NCI):
The panel holds about 83,000 compounds, 20% with a hit somewhere; the sample as a whole holds those more often.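 48-hour exposure, single concentration, 96-well plates; percent growth endpoint where 0 means no net growth. Active: below 10.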 Values without a mark were called inactive. Calls of active or inactive are those of the source.

Assays:
Assay in all cases: NCI-60 one-dose screen, 48 h (100 = growth as untreated, 0 = no growth, -100 = all killed)
Details in all cases: 10 µM unless noted
T-47D breast = test system: T-47D breast
BT-549 breast = test system: BT-549 breast
MDA-MB-435 melanoma = test system: MDA-MB-435 melanoma
SW-620 colon = test system: SW-620 colon
MCF7 breast = test system: MCF7 breast
HCT-116 colon = test system: HCT-116 colon
HCC-2998 colon = test system: HCC-2998 colon
KM12 colon = test system: KM12 colon

SMILES	growth (T-47D breast)	growth (BT-549 breast)	growth (MDA-MB-435 melanoma)	growth (SW-620 colon)	growth (MCF7 breast)	growth (HCT-116 colon)	growth (HCC-2998 colon)	growth (KM12 colon)
Nc1nc2ccccc2c2c1S(=O)(=O)c1ccc(Cl)cc1C2=O	-0.213% (active)	24.3%	20.5%	2.06% (active)	9.68% (active)	1.05% (active)	41.5%	18.4%
COc1ccc(Nc2ncc(Br)c(NCCCNC(=O)c3cccs3)n2)cc1	46.2%	45.6%	59%	24.7%	42.9%	26.2%	80.6%	20.6%
COc1ccc2c(c1)CC[C@H](O)/C2=C/c1cc(OC)c(OC)c(OC)c1	51.9%	4.02% (active)	-54.4% (active)	21.1%	16%	2.27% (active)	22.1%	10.8%
CCOC(=O)c1c2c(n3cccc(F)c13)C(=O)c1ncccc1C2=O	54.5%	21.7%	13.1%	-7.69% (active)	-23.1% (active)	-10.7% (active)	25%	19%
O=S(=O)(Nc1cc(F)cc(Cl)c1)c1ccc(-c2cnc(C3CC3)o2)cc1	31.7%	40.6%	1.17% (active)	12%	13.7%	28.1%	54.9%	29.4%
Cc1ccc(/C=C2\COc3ccc(O)cc3C2=O)cc1	88.9%	79.1%	75.8%	47.9%	12.8%	59.5%	112%	46.6%
COC(=O)c1cc(N=C2NC(=O)/C(=C/C=C/c3ccccc3)S2)ccc1O	32.8%	48.5%	-35.6% (active)	31.4%	17.9%	18.2%	49.1%	23.1%
CCCc1c(OC(=O)c2ccccc2)nc2[nH]c(=O)sc2c1C	89.7%	95.1%	103%	95.3%	92.9%	98%	93.5%	101%
Cn1cc(-c2csc(-c3c[nH]c4ccc(Br)cc34)n2)c2ccnc(Cl)c21	25.9%	84.1%	78.5%	8.27% (active)	46.6%	49.8%	82.9%	50.8%
O=C1/C(=C/c2cccc(F)c2)CN(C(=O)C(Cl)Cl)C/C1=C\c1cccc(F)c1	-26.5% (active)	-81.1% (active)	-90.2% (active)	-63.2% (active)	-46.7% (active)	-82.8% (active)	-86.5% (active)	-74.3% (active)
COc1ccc(/C=C/C(=O)c2cccc(OCCCCOc3cccc(C(=O)/C=C/c4ccc(OC)c(OC)c4)c3)c2)cc1OC	43.3%	60.7%	75.5%	89.5%	44.3%	58.6%	116%	79.1%
CCOC(=O)c1c(NC(=O)c2cccc(C(F)(F)F)c2)sc2c(CN(C)C)c(O)ccc12	70.3%	96.3%	-22.6% (active)	-6.39% (active)	26.3%	33.7%	-64.2% (active)	79.4%
C=C1CC[C@@H]2[C@](C)(COC(C)=O)[C@H](OC(C)=O)CC[C@@]2(C)[C@@H]1CC(Nc1ccc(S(=O)(=O)Nc2ncccn2)cc1)C1=CCOC1=O (some centres not stated)	42.3%	-32% (active)	-14.8% (active)	-70% (active)	-19.6% (active)	-55% (active)	32%	-13.2% (active)
O=C(Nc1nc2ccc(C(=O)N3CCN(/C=C/c4ccccc4)CC3)cc2s1)c1ccc(NCCc2ccccc2)c([N+](=O)[O-])c1	43.2%	71.9%	55.8%	4.25% (active)	16%	11.2%	76.9%	53.5%
Cc1ccc(NC(=O)Cn2cc(CN3CCN(c4ccnc5cc(Cl)ccc45)CC3)nn2)cc1	86.5%	81.5%	94.5%	88.6%	79.4%	96.9%	97.3%	85.8%
CCCCn1c(=O)[nH]c(N)c([C@@H]2c3c([nH]c(=O)n(CCCC)c3=O)Oc3ccc4ccccc4c32)c1=O	81.1%	46.9%	5.95% (active)	-67.9% (active)	46%	-26.3% (active)	83.3%	-44.1% (active)
CC(=O)Oc1ccc(C)cc1C	97.9%	90.8%	113%	108%	77.7%	98.3%	112%	103%
COc1cccc(/C=C2\COc3ccc(O)c(O)c3C2=O)c1	-0.573% (active)	15.6%	-3.44% (active)	1.94% (active)	17.6%	-7.55% (active)	19.8%	-13.7% (active)
O=c1scc(-c2ccc(C(F)(F)F)cc2)s1	95.6%	88.3%	87.5%	96.8%	64.9%	100%	76.7%	109%
CCc1ncnc2c1ccn2C(C)c1ccc(OC)c(F)c1 (configuration not stated)	36.1%	52.4%	6.71% (active)	27.7%	33.4%	18.8%	56.6%	27.8%
CC(C)c1ccc(Cc2cnc(NC(=O)c3cc(Br)cs3)s2)cc1	30.3%	42.8%	-66.9% (active)	28.3%	11.7%	26.1%	64%	20.7%
COc1ccc(-c2cc(-c3ccc(Cl)cc3)c(C#N)c(=O)n2Cc2ccc(C(=O)Nc3ccccc3N)cc2)cc1	72.7%	56.5%	44.9%	78.9%	40.1%	69.2%	107%	57.3%
CC(C)c1ccc(C(=O)Nc2nc3ccc(O)c(CN(C)C)c3s2)cc1	77.8%	73.6%	55.4%	36.2%	80.5%	47.3%	63.7%	36%
N#CSc1c[nH]c2cccc(/C=C/C(=O)/C=C(/C=C/c3cccc4[nH]cc(SC#N)c34)OB(F)F)c12	9.55% (active)	-25.3% (active)	-74.7% (active)	-35% (active)	-22.6% (active)	-88.5% (active)	-32.7% (active)	11.7%
CCN1C(=O)N(CC)C2C1NN=c1s/c(=C\c3ccccc3F)c(=O)n12 (configuration not stated)	55.2%	7.28% (active)	-37.4% (active)	18.2%	15.2%	7.85% (active)	12.8%	4.31% (active)
O=C(O)CCCN1C(=O)/C(=C/c2cn(-c3ccccc3)nc2-c2ccc([N+](=O)[O-])cc2)SC1=S	61.6%	55.1%	48.6%	65.7%	52.3%	36.9%	64.6%	54.1%
CC(C)(Sc1cc(C(C)(C)C)c(OC(=O)CCCC(=O)O)c(C(C)(C)C)c1)Sc1cc(C(C)(C)C)c(OC(=O)CCCC(=O)O)c(C(C)(C)C)c1	49.5%	39.8%	27.8%	41.4%	30%	15.9%	22.1%	10.9%
N#Cc1ccc(O)c(C2=NCC(c3cccc(Oc4ccccc4)c3)O2)c1 (configuration not stated)	-12.5% (active)	30.6%	35.2%	25.6%	21.4%	16.9%	43.7%	21%
C#CCNC(=O)[C@H](CC)[C@H]1CC[C@H](C)[C@H]([C@@H](C)[C@H](O)[C@H](C)C(=O)[C@H](CC)C2O[C@]3(C=CC(=O)[C@]4(CC[C@@](C)([C@H]5CC[C@](O)(CC)[C@H](C)O5)O4)O3)[C@H](C)C[C@@H]2C)O1 (some centres not stated)	41.9%	40.9%	-65.3% (active)	30.8%	24%	25.9%	85.4%	23.8%
